Assay results: PubChem BioAssay AID372 (MTDP, 2006)
About 770 (0.77%) of roughly 100,000 compounds were called active. Only a selection was taken, and actives are over-represented in it overall. A number with no mark means an inactive call. Rule as the data show it: active = inhibition above about 50%; inactive = the rest.

Each compound was assayed against Gag-Pol polyprotein (Human immunodeficiency virus type 1 group M subtype B (isolate HXB2)) (UniProt P04585) (assay: RNase H inhibition, HIV 1 Gag Pol polyprotein, FRET biochemical assay, screening (AID 372)). Conditions: HIV-1 RT RNase H, FRET RNA/DNA substrate fluorescence; at 10 µM; hits give high values.
COc1ccc(-n2c(O)c(C=Nc3ccc(Cl)cc3)c3ccccc3c2=O)cc1 showed an inhibition of 11%. Work on O=C1N=c2ccccc2=C1c1sc(=S)n(-c2ccc(Cl)cc2)c1O yielded an inhibition of 0%. In the case of O=C(/C=C/c1ccco1)Nc1ccc2nn(-c3ccc(Cl)cc3)nc2c1, the inhibition was 50% (active). COc1ccc(/C=C/C(=O)Oc2ccc3c(c2)C(C)=CC(C)(C)N3)cc1 was tested, and the inhibition was 16%. Compound Cc1ccc(/C=C2\C(=O)NC(=S)N(c3ccc(Br)cc3)C2=O)o1 has an inhibition of 32%. Work on COc1ccc(-c2ccccc2)cc1NCC1CC=CCC1 (stereo not given) yielded an inhibition of 21%. Work on CCCCOC(=O)c1ccc(NC(=O)COc2ccccc2Br)cc1 yielded an inhibition of 15%. With COc1ccccc1CC(=O)Nc1ccc(Br)c(C)c1 the inhibition was 59% (active). Cc1cc2c(cc1C)CN(c1cccc(C(=O)N/N=C/c3ccco3)c1)C2 gave an inhibition of 21%. O=C(/C=C/c1ccc2c(c1)OCO2)Nc1ccccn1 showed an inhibition of 6%. Work on O=C(N/N=C/c1sc2ccccc2c1Cl)c1ccncc1 yielded an inhibition of 16%. COc1ccc(N2C(=O)/C(=C\c3c(OC)cc(OC)cc3OC)C(=O)NC2=S)cc1 was tested, and the inhibition was 1%. With COc1ccc(C(=O)/C=C/NCC(=O)c2ccccc2)cc1 the inhibition was 19%. N#C/C(=C/c1ccc(Cl)cc1)C(=O)Nc1cccc(Br)c1 was tested, and the inhibition was 15%. COC(=O)c1cc(NC(=O)c2ccc(-c3ccccc3[N+](=O)[O-])o2)cc(C(=O)OC)c1 showed an inhibition of 45%. CC1=NN(c2ccccc2)C(=O)C1C(c1ccc([N+](=O)[O-])cc1)C1C(=O)N(c2ccccc2)N=C1C (stereo not given) gave an inhibition of 4%. Work on O=C1NN(c2ccc(I)cc2)C(=O)/C1=C\c1ccc(F)cc1 yielded an inhibition of 0%. Compound CCOc1ccccc1NC(=O)CCN1C(=O)/C(=C/c2ccccc2Cl)SC1=S has an inhibition of 13%. With COc1cc(C=O)ccc1OCCOc1cccc(Oc2ccccc2)c1 the inhibition was 21%. O=C(Nc1nnc(Cc2ccc(Cl)cc2)s1)Nc1ccc(Cl)cc1Cl was tested, and the inhibition was 37%. COc1ccc(/C=C2/SC(=O)N(CNc3ccccc3)C2=O)cc1 was tested, and the inhibition was 9%. For Cc1ccc(/C=C2\SC(=S)N(CCc3ccccc3)C2=O)cc1, the inhibition was 3%. N=C1/C(=C/c2ccc(-c3cc(Cl)ccc3Cl)o2)C(=O)N=C2SC(c3ccccc3)=NN12 was tested, and the inhibition was 44%. Work on CCn1c(NC(=O)c2ccc(Cl)cc2)nc2ccccc21 yielded an inhibition of 4%. With Cc1cc(NC(=O)c2ccc(C(C)(C)C)cc2)ccc1NC(=O)c1ccccc1 the inhibition was 7%. Work on O=C1S/C(=C/c2ccc3c(c2)OCO3)C(=O)N1CN1CCCC1 yielded an inhibition of 10%. Work on O=C1Nc2ccccc2NC1C1OC(c2ccccc2)=CC1=O (stereo not given) yielded an inhibition of 0%. Cc1cc2nn(-c3ccc(Cl)cc3)nc2cc1NC(=O)c1ccccc1Br was tested, and the inhibition was 52% (active). In the case of C(=N/Nc1nc2ccccc2o1)/c1ccc(N2CCOCC2)cc1, the inhibition was 20%. In the case of COc1ccc2ccccc2c1/C=C1\C(=O)NC(=O)N(Cc2ccccc2)C1=O, the inhibition was 40%. Work on CCOc1cc(C=C2C(=O)NC(=O)NC2=O)ccc1OS(=O)(=O)c1ccc(C)cc1 yielded an inhibition of 17%. Work on CCOc1cc(/C=C(\C#N)c2nc3ccccc3s2)ccc1O yielded an inhibition of 16%. In the case of CCOC(=O)C1=C(C)N=c2s/c(=C\c3ccc(-c4ccc(C)c([N+](=O)[O-])c4)o3)c(=O)n2C1c1ccc(OC)cc1 (stereo not given), the inhibition was 21%. Cc1cc(/C=C2/C(=O)NC(=O)N(Cc3ccco3)C2=O)c(C)n1-c1ccc(Cl)cc1 showed an inhibition of 12%. For COc1ccc([N+](=O)[O-])cc1-c1ccc(/C=C(\C#N)c2nc3ccc(C)cc3[nH]2)o1, the inhibition was 34%. Cc1cccc(CSCc2nnc(NC(=O)Nc3ccc(Cl)cc3Cl)s2)c1 was tested, and the inhibition was 53% (active). Compound CC1=C(C(=O)OC2CCCCCC2)C(c2ccc(C)cc2)NC(=O)N1 (stereo not given) has an inhibition of 36%. O=C1NC(=S)N/C1=C\c1ccc(-c2cc([N+](=O)[O-])ccc2Br)o1 was tested, and the inhibition was 50% (active). COc1ccc(-c2csc(/C(C#N)=C\Nc3cc(OC)c(Cl)cc3OC)n2)cc1 was tested, and the inhibition was 52% (active). Cc1sc(NC(=O)c2cc(Cl)ccc2Cl)c(C#N)c1C was tested, and the inhibition was 4%. With Cc1ccc(NS(=O)(=O)c2cc(Cl)ccc2Cl)c(C)c1 the inhibition was 20%. COc1cccc(OCCOc2c(Cl)cc(/C=C3/SC(=S)NC3=O)cc2OC)c1 showed an inhibition of 23%. With NC(=O)c1cnn2c1NC(c1ccco1)CC2C(F)(F)F (stereo not given) the inhibition was 0%. Work on COc1ccc(/C=C2\C(=O)NC(=O)N(c3ccccc3)C2=O)cc1I yielded an inhibition of 39%. For COc1cc(/C=C(\C#N)c2nc3ccccc3s2)cc(OC)c1O, the inhibition was 54% (active). CCOC(=O)C(CCCCCOc1ccccc1C(C)(C)C)C(=O)OCC was tested, and the inhibition was 20%. Compound O=C(CSc1nc2ccc(N3C(=O)c4ccccc4C3=O)cc2s1)Nc1ccc(F)cc1 has an inhibition of 11%. In the case of CCOc1ccc(N(CC(=O)Nc2c(C)cccc2C)S(C)(=O)=O)cc1, the inhibition was 18%. Work on Cc1cc(/C=C(\C#N)C(=O)Nc2ccc(F)cc2)c(C)n1-c1ccc2c(c1)OCO2 yielded an inhibition of 7%. Work on O=C1N=c2ccccc2=C1c1sc(=S)n(-c2ccc(F)cc2)c1O yielded an inhibition of 12%. With N#C/C(=C\Nc1ccc(S(=O)(=O)Nc2nccs2)cc1)c1nc(-c2ccc(-c3ccccc3)cc2)cs1 the inhibition was 16%. Work on Cc1ccc(NC(=O)C(=O)NCc2ccc3c(c2)OCO3)cc1 yielded an inhibition of 4%. COc1cccc(OCCCOc2ccccc2[N+](=O)[O-])c1 was tested, and the inhibition was 14%. With CCN(CC)C(=O)c1sc(NC(=O)/C=C/C(=O)O)c(C(=O)OC)c1C the inhibition was 70% (active). Compound O=C(O)CCC(=O)NNC(=O)c1ccncc1 has an inhibition of 10%. COc1ccccc1NC(=O)Nc1nnc(-c2ccccc2SCc2ccc(F)cc2)s1 gave an inhibition of 10%. Cc1cccnc1NC(=O)Nc1cccc(F)c1 gave an inhibition of 7%. In the case of CN1CCN(C2=NC(=O)/C(=C/c3ccc4c(c3)OCO4)S2)CC1, the inhibition was 8%. With Cc1cc2nc(-c3cccc(NC(=O)/C=C/c4ccco4)c3)oc2cc1C the inhibition was 12%. O=C1C=C/C(=N\S(=O)(=O)c2ccc(Cl)cc2)C=C1Cl gave an inhibition of 37%. For Cc1cc2ncn(CC(O)COc3ccc(C(=O)O)cc3)c2cc1C (stereo not given), the inhibition was 0%. In the case of N#C/C(=C/c1cccc2ccccc12)c1ccc([N+](=O)[O-])cc1, the inhibition was 36%. In the case of Cc1ccc(N(Cc2ccc(C(=O)N/N=C/c3ccc(OC4CSC4)cc3)cc2)S(C)(=O)=O)cc1C, the inhibition was 56% (active). For CC1=C(C(=O)Nc2ccc(Br)cc2)C(c2ccc(C)cc2)NC(=S)N1 (stereo not given), the inhibition was 57% (active). Cc1ccc(C(=O)Oc2ccc(Cl)cc2C)cc1 gave an inhibition of 2%. In the case of Cc1ccc(C(=O)Nc2ccc(-c3nc4cc5ccccc5cc4[nH]3)cc2)cc1[N+](=O)[O-], the inhibition was 80% (active). In the case of CC(=O)N1c2ccccc2C(C)=CC1(C)C, the inhibition was 3%. CCCC(C)C(=O)Nc1cccc([N+](=O)[O-])c1C (stereo not given) showed an inhibition of 11%. For O=C(Nc1ccc2oc(-c3cccc(Cl)c3)nc2c1)c1ccc2c(c1)OCCO2, the inhibition was 37%. For O=C(N/N=C/c1ccccc1[N+](=O)[O-])c1ccc(O)c(O)c1, the inhibition was 51% (active). In the case of COC(=O)C1=C(C)N(Cc2cccnc2)C(=O)/C1=C\c1ccc(Br)cc1, the inhibition was 14%. In the case of CCOC(=O)c1ccc2c(c1)C1C=CCC1C(c1ccc(Br)cc1)N2 (stereo not given), the inhibition was 31%. In the case of O=C(Oc1ccc(Cl)cc1)c1ccc(Cl)cc1, the inhibition was 11%. For Cc1ccc2nc3c(N)c(Cl)cc4c3c(c2c1)-c1ccccc1C4=O, the inhibition was 56% (active). With Cc1cc(C)cc(OCC(=O)Nc2cc(-c3nc4cc(C)cc(C)c4o3)ccc2C)c1 the inhibition was 14%. O=C(COc1ccc(Cl)cc1Cl)Nc1ccccc1F showed an inhibition of 27%. COc1nc(S(=O)(=O)c2ccc(C)cc2)c(Cl)s1 gave an inhibition of 0%. In the case of Cc1cc(/C=C2\NC(=O)NC2=O)c(C)n1-c1cccc([N+](=O)[O-])c1, the inhibition was 29%. CSc1nnc2c(n1)[nH]c1c(C)cccc12 was tested, and the inhibition was 10%. For Cc1cccc(OCCOC(=O)Nc2cccc(Cl)c2)c1, the inhibition was 44%. With O=C(NC(=S)Nc1ccc(-c2nc3ccccc3o2)cc1)c1cccs1 the inhibition was 55% (active). c1ccc(CNc2nc(-c3ccccc3)cc(-c3ccccc3)n2)cc1 was tested, and the inhibition was 15%. Work on O=C(Nc1cc([N+](=O)[O-])ccc1F)c1ccc(-c2cc(Cl)ccc2Cl)o1 yielded an inhibition of 31%. For Cc1ccc(C(=O)Nc2ccc(F)cc2F)cc1[N+](=O)[O-], the inhibition was 18%. O=C(NN1C(=O)/C(=C/c2ccc(O)cc2)SC1=S)c1ccccc1Br gave an inhibition of 5%. With Cc1ccc(/C(O)=C2/C(=O)C(=O)N(c3ccccc3)C2c2ccc([N+](=O)[O-])cc2)cc1 (stereo not given) the inhibition was 0%. N#CC1=C(N)Oc2cc(N)ccc2C1c1cccc(Oc2ccccc2)c1 (stereo not given) was tested, and the inhibition was 5%. Cc1nnc(C)n1/N=C/c1ccc(Cl)cc1 was tested, and the inhibition was 2%. In the case of O=C1C=CC(=NS(=O)(=O)c2cccc([N+](=O)[O-])c2)C=C1, the inhibition was 45%. For O=C(COc1ccc(Br)cc1Cl)Nc1ccccc1F, the inhibition was 51% (active). Compound O=C(COc1ccc([N+](=O)[O-])cc1)Nc1ccc2oc(-c3ccc(Br)cc3)nc2c1 has an inhibition of 14%. Compound Cc1ccccc1NC(=O)c1cc(S(=O)(=O)Nc2ccc(Br)cc2)ccc1Cl has an inhibition of 10%. COc1cc(C=Nc2cccc(Cl)c2C)ccc1OC(C)=O was tested, and the inhibition was 11%. CCOC(=O)c1c(NC(=O)Cc2ccccc2)sc(C)c1C showed an inhibition of 0%. CCOc1ccc(N(CC(=O)N2CCC(C)CC2)S(=O)(=O)c2ccccc2)cc1 gave an inhibition of 8%.
